Compound activity from PubChem.
HCMV antiviral = qHTS Assay for inhibitors of the human cytomegalovirus (HCMV); HFF cells, HCMV-luciferase reporter, 72 h; active compounds read low; activity change, negative = inhibition, % at 57.5 µM; hit rate 4.5% among 410,000; in the data active means activity change below about -60%; inconclusive means no clear call, values can overlap the other calls; inactive means above about -39%
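Two-dose cell screen: HFF monolayers treated with compounds and infected with luciferase-expressing HCMV at 1 PFU/cell, 72 h at 37C, then lysed for luciferase measurement.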
AmpC detergent = qHTS Inhibitors of AmpC Beta-Lactamase (assay with detergent) | hit rate 0.041% among 370,000 | AmpC hydrolysis of nitrocefin, absorbance 480 nm, 0.01% Triton | P00811 | Potency, µM (doses to about 114 µM), for the others: at the top dose activity change, negative = inhibition, actives largely listed as inhibitors | AID 485294, 2010;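 further: potency means the concentration at half of the fitted maximal effect; 0% = no-compound wells and -100% = no-enzyme wells; nearly all actives have a fitted effect of over 25% in size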
Target sequence (P00811 whole entry, looked up): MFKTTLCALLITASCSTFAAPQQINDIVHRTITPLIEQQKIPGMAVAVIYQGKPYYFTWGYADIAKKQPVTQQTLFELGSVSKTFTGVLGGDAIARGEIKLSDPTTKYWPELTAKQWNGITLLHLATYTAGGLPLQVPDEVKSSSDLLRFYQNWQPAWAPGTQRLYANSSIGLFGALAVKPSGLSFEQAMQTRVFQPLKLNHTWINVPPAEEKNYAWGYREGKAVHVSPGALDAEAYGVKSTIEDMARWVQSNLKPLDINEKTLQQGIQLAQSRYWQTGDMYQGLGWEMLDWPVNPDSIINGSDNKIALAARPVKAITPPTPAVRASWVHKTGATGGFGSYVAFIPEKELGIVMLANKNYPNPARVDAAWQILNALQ
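AmpC (5.3 nM in the dispensed reagent) in 20 mM phosphate pH 7.0 with 0.01% (detergent screen) or 0.0001% Triton X-100 was preincubated with compounds for 15 min at room temperature. Nitrocefin was then added from an 800 uM solution, and hydrolysis was followed at 480 nm.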
FMDV inh = High Throughput Screening for Foot and Mouth Disease Virus Antivirals; Potency, µM (titrated, usually from 57.9 µM), for the others: at the highest dose activity change, negative = inhibition, hits mostly inhibitors; hit rate 1.2% among 410,000; FMDV antiviral cell-based qHTS; calls by dose curve; tested in HEK293T cells; further: read-out not given here; potency means the concentration at half of the fitted maximal effect; nearly all actives have a fitted effect of over 45% in size
AmpC inh no detg = qHTS Inhibitors of AmpC Beta-Lactamase (assay without detergent). P00811. AmpC nitrocefin hydrolysis, absorbance 480 nm, 0.0001% Triton. Potency, µM (doses to about 57.1 µM), for the others: at the top dose activity change, negative = inhibition, actives largely listed as inhibitors. hit rate 0.52% among 330,000. AID 485341, 2010;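 further: potency means the concentration at half of the fitted maximal effect; plate controls were no compound for no effect and no enzyme for full effect; nearly all actives have a fitted effect of over 20% in size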
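AmpC (5.3 nM in the dispensed reagent) in 20 mM phosphate pH 7.0 with 0.01% (detergent screen) or 0.0001% Triton X-100 was preincubated with compounds for 15 min at room temperature. Nitrocefin was then added from an 800 uM solution, and hydrolysis was followed at 480 nm.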
HCV inh = qHTS Assay for Inhibitors of Hepatitis C Virus (HCV); Huh7.5.1 HCVcc-Cre infection, luciferase reporter, 44 h; Potency, µM (titrated, usually from 41.8 µM), without a hit: at the top dose activity change, negative = inhibition, actives largely listed as inhibitors; hit rate 3.4% among 340,000; further: potency means the concentration at half of the fitted maximal effect
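Luciferase read-out (15 sec integration) after a 15 min room-temperature substrate step quantifies HCVcc-Cre infection. Cells, 1,000 per well, had compound added 4 h post-plating, then virus at ~0.5 moi, and were cultured 44 h.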
* marks the source's active call; other numbers are inactive results; u = inconclusive; x = not tested or not shown; ! = not confirmed by another sample; [ ] = remark or other dose. A selection: hits, their analogues and other compounds. The true share with any hit is near 7.3%. Unless noted, the call rests on the fitted dose curve; in most records, active means well fitted curve in the direction sought with a large enough effect; inconclusive means small, poorly fitted or top-dose-only effect, or another doubt; inactive means no such curve, though single readings can be large; an effect the other way counts as inactive or inconclusive. Unless noted, on the % scale 0 is the no-effect control and ±100 the full control effect.

SMILES	HCMV antiviral	AmpC detergent	FMDV inh	AmpC inh no detg	HCV inh
CCCCC(=O)Nc1nc2ccc3nc(C)sc3c2s1	-22	-6%	30%	129%	7.9µM*
CC(C)CN(C(=O)COC(=O)C12CC3CC(CC(C3)C1)C2)c1c(N)n(Cc2ccccc2)c(=O)[nH]c1=O	-84*	5%	-18%	-9%	16µM*
Cc1cc(CNCc2cn(C)nc2-c2ccc(Oc3ccccc3)cc2)on1	-68*	1%	u	146%	u
COc1ccc(OC)c(-n2nnnc2SCC(=O)Nc2ccc(C(=O)N3CCCCC3)cc2)c1	-64*	-3%	x	18%	-24%
CCCCN1C(=O)C(CC(=O)NCc2cccc3ccccc23)CC(C(=O)N2CCCCCC2)=C1C (stereo unspecified)	-7	x	-21%	x	x
O=C(NCc1ccco1)c1ccc(Cn2cc([N+](=O)[O-])cn2)o1	20	-15%	8%	-24%	5%
CN(C)S(=O)(=O)c1ccc(C(=O)OCn2nnc3ccccc3c2=O)cc1	14	1%	-17%	10µM*	4%
Cc1cc(NC(=O)CCC(=O)N(Cc2ccco2)C2(C(=O)NC3CCCC3)CCCCC2)no1	-11	u	-9%	9%	u
CN(CC(=O)Nc1cccc(F)c1)C(=O)c1cc(-c2cccs2)nn1-c1ccccc1	-12	-12%	u	-13%	11µM*
N#C[C@H](c1ccccc1)C1CCN(C(=O)c2ccco2)CC1	-9	x	x	x	x
CCCCCOc1ccc(Br)cc1/C(C)=N/NC1=NCCN1	-92*	5%	u	-3%	6.3µM*
COc1ccc(N2CCN(c3cc(C)c4ccc(C)cc4n3)CC2)cc1	-64*	6%	u	2%	-15%
CCOC(=O)C1=C(c2cccc(Oc3ccccc3)c2)NC(=S)NC1C (stereo unspecified)	u	-16%	-22%	-48%	8.9µM*
CCN(CC(=O)Nc1c(F)cccc1F)C(=O)Cc1ccc(S(=O)(=O)N2CCOCC2)s1	22	-3%	-16%	4%	0%
Cc1cccc(/C=N/Nc2ccc3ccccc3n2)c1	-31	-13%	6.3µM*	-22%[11.4 µM]	u
COc1ccc(NC(=O)C2CCN(c3nc(C)nc4c3CCC4)CC2)cc1	-70*	-3%	u	-1%	3.5µM*
CCOc1ccc(C2C(=O)N(C3CCCCC3)CC(=O)N2Cc2ccc(F)cc2)cc1OC (stereo unspecified)	-40	-4%	1%	x	x
CCOc1ccc(OCC)c(NC(=O)c2cnn(-c3ccc(F)cc3)c2-n2cccc2)c1	-22	-4%	-18%	x	x
COC(=O)C1=C(c2ccccc2OCc2ccccc2)C[C@@H]2CC[C@H]1N2C(=O)NCc1ccc(OC)c(OC)c1	-28	4%	0%	124%	u
CN1CCN(CC(O)COc2ccc(C34CC5CC(CC(C5)C3)C4)cc2)CC1 (stereo unspecified)	u	0%	-9%	109%	10µM*
COc1ccc(N(C(=O)Cn2nnc3ccccc32)C2(C(=O)NC3CCCC3)CCCCC2)cc1	u	-5%	x	37%	5.6µM*
COc1ccc(/C=N/NC(=O)c2cccc(Br)c2)cc1COc1ccccn1	47	4%	-2%	13%	-9%
O=C(OCc1nc2ccccc2s1)c1ccccc1O	-24	-13%	26%	-17%[11.4 µM]	u
COc1ccc(-c2nc(CN3CCC(c4ccccc4)CC3)c(C)o2)cc1OC	-65*	1%	-15%	100%	u
OC(c1ccc(Cl)c(F)c1)c1ncc(-c2cccc(C(F)(F)F)c2)[nH]1 (stereo unspecified)	-23	x	32%	x	x
SMILES	HCMV antiviral	AmpC detergent	FMDV inh	AmpC inh no detg	HCV inh
Cc1ccc(-c2onc(C)c2C)cc1S(=O)(=O)Nc1ccc(Cl)cn1	103	3%	61%	x	x
CC(NC(=O)c1ccccc1)c1nc2ccccc2n1Cc1ccc(Cl)cc1 (stereo unspecified)	-15	15%	-24%	x	x
COc1ccc(CNC(=O)N2CCN(S(=O)(=O)c3ccc(C)cc3C)CC2)cc1	29	-5%	-6%	1%	u
C=CCCC1CN(Cc2ccc(OC)cc2)S(=O)(=O)c2c(F)cccc2O1 (stereo unspecified)	0	x	x	x	x
CCc1c2c(nc3ccc(OC(=O)N4CCC(N5CCCCC5)CC4)cc13)-c1cc3c(c(=O)n1C2)COC(=O)[C@]3(O)CC	-92*	x	0%	x	-13%
CCc1nnc(NC(=O)c2ccc(S(=O)(=O)N(CC(C)C)CC(C)C)cc2)o1	-9	-1%	6%	-6%	10%
Cc1ccc(S(=O)(=O)n2cc(-c3ccccc3)c3ccccc32)cc1	-71*	4%	14%	-12%	u
CCOC(=O)[C@]12CCC=C1N(Cc1ccc(Cl)cc1Cl)C(=O)[C@H](CC(=O)NCC13CC4CC(CC(C4)C1)C3)C2	26	x	-4%	x	x
COc1ccccc1-c1ccc(Nc2cccc(C(C)=O)c2)nn1	57	-8%	9%	-22%	7.9µM*
CN(CC(=O)Nc1ccccc1C(F)(F)F)C(=O)c1cc(-c2cccs2)nn1-c1ccccc1	-13	1%	-26%	38%	u
COc1ccc(N2CCN(C(=O)C3CCCN(c4ncnc5c4nc4n5CCCCC4)C3)CC2)cc1 (stereo unspecified)	-21	-10%	-28%	168%	u
Cc1ccnc(NC(c2cccnc2)c2ccc3cccnc3c2O)c1 (stereo unspecified)	-25	1%	-13%	2%	4µM*
OC(CNCc1ccccc1)c1ccccc1 (stereo unspecified)	2	2%	-3%	-10%	-19%
CCCCCCCSc1cc(OC)c(CCNC)cc1OC	-99*	-15%	0%	130%	u
OC1(c2ccc(OC(F)F)cc2)CSC(=Nc2cccnc2)N1Cc1ccco1 (stereo unspecified)	-9	u	8.9µM*	-16%[11.4 µM]	11µM*
COc1ccc2c(C)cc(N3CCOCC3)nc2c1	17	-5%	50%	-5%	25µM*
COc1cccc(N2CCN(CC(=O)Nc3nnc(-c4ccccc4)s3)CC2)c1	-21	-8%	16µM*	-9%	6.3µM*
COc1ccc(S[C@]2(C(=O)N3CCCC3)CC(=O)N(c3ccccc3)[C@@H]2c2ccc(OC)cc2)cc1	-25	x	x	x	x
COC(=O)C12OCC34C(CC5C(C)=C(O)C(=O)CC5(C)C3C(O)C1O)OC(=O)C(OC(=O)/C=C(\C)C(C)C)C24 (stereo unspecified)	-98*	x	-31%	x	u
N#C/C(=C\c1cn(-c2ccccc2)nc1-c1ccccc1)S(=O)(=O)c1ccccc1	11	-12%	14%	-9%	6%
